# Experimental data taken from PMC5540273 (PLoS ONE, 2017).
# Like-named read-outs stand apart in the source and are kept apart here.
# Tests used:
# [1] = tested on: BUB1; conditions: concentration: 1 μM, replicates: in singlicate; n = 1
# [2] = tested on: CAMK1B; conditions: concentration: 1 μM, replicates: in singlicate; n = 1
# [3] = tested on: CAMK1D; conditions: concentration: 1 μM, replicates: in singlicate; n = 1
# [4] = tested on: CAMK1G; conditions: concentration: 1 μM, replicates: in singlicate; n = 1
# [5] = tested on: CAMK1; conditions: concentration: 1 μM, replicates: in singlicate; n = 1
# [6] = tested on: CAMK2A; conditions: concentration: 1 μM, replicates: in singlicate; n = 1
# [7] = tested on: CAMK2B; conditions: concentration: 1 μM, replicates: in singlicate; n = 1
# [8] = tested on: CAMK2D; conditions: concentration: 1 μM, replicates: in singlicate; n = 1
# [9] = tested on: CAMK2G; conditions: concentration: 1 μM, replicates: in singlicate; n = 1
# [10] = tested on: CAMK4; conditions: concentration: 1 μM, replicates: in singlicate; n = 1
# [11] = tested on: CAMKK1; conditions: concentration: 1 μM, replicates: in singlicate; n = 1
# [12] = tested on: CAMKK2; conditions: concentration: 1 μM, replicates: in singlicate; n = 1
# [13] = tested on: CASK; conditions: concentration: 1 μM, replicates: in singlicate; n = 1
# [14] = tested on: T1, CDC2L1; conditions: concentration: 1 μM, replicates: in singlicate; n = 1
# T1 construct: gene CDK11B
# [15] = tested on: CDC2L2; conditions: concentration: 1 μM, replicates: in singlicate; n = 1
# [16] = tested on: T2, CDC2L5; conditions: n = 1
# T2 construct: gene CDK13
# [17] = tested on: T3, CDK11; conditions: concentration: 1 μM, replicates: in singlicate; n = 1
# T3 construct: gene CDK19
# [18] = tested on: CDK2; conditions: concentration: 1 μM, replicates: in singlicate; n = 1
# [19] = tested on: CDK3; conditions: concentration: 1 μM, replicates: in singlicate; n = 1
# [20] = tested on: CDK4-cyclinD1; conditions: n = 1
# [21] = concentration: 1 μM, replicates: in singlicate
# 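Note: KINOMEscan kinase panel screen.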
smiles,measurement,setting,value
O=c1cc(N2CCOCC2)nc2n(Cc3cccc(Cl)c3Cl)c(C3CC3)nn12 [GSK2358994],%Inh,[1],0%
same,%Inh,[2],0%
same,%Inh,[3],0%
same,%Inh,[4],5%
same,%Inh,[5],0%
same,%Inh,[6],25%
same,%Inh,[7],10%
same,%Inh,[8],18%
same,%Inh,[9],0%
same,%Inh,[10],5%
same,%Inh,[11],3%
same,%Inh,[12],8%
same,%Inh,[13],26%
same,%Inh,[14],0%
same,%Inh,[15],0%
same,%Inh,[16]; 1 µM,0%
same,%Inh,[17],0%
same,%Inh,[18],0%
same,%Inh,[19],5%
same,%Inh,[20]; 1 µM,0%
Cn1ccc2ncnc(Oc3ccc(NC(=O)Nc4ccncc4)c(Cl)c3)c21,%Inh,[1],11%
same,%Inh,[2],0%
same,%Inh,[3],0%
same,%Inh,[4],0%
same,%Inh,[5],0%
same,%Inh,[6],0%
same,%Inh,[7],0%
same,%Inh,[8],0%
same,%Inh,[9],0%
same,%Inh,[10],7%
same,%Inh,[11],0%
same,%Inh,[12],2%
same,%Inh,[13],0%
same,%Inh,[14],0%
same,%Inh,[15],0%
same,%Inh,[16]; [21],25%
same,%Inh,[17],0%
same,%Inh,[18],0%
same,%Inh,[19],0%
same,%Inh,[20]; [21],0%
Cc1cccc(-c2nc(-c3ccc(S(C)(=O)=O)cc3)sc2-c2ccncc2)c1,%Inh,[1],25%
same,%Inh,[2],0%
same,%Inh,[3],15%
same,%Inh,[4],9%
same,%Inh,[5],5%
same,%Inh,[6],0%
same,%Inh,[7],0%
same,%Inh,[8],4%
same,%Inh,[9],5%
same,%Inh,[10],0%
same,%Inh,[11],4%
same,%Inh,[12],5%
same,%Inh,[13],0%
same,%Inh,[14],0%
same,%Inh,[15],0%
same,%Inh,[16]; [21],9%
same,%Inh,[17],0%
same,%Inh,[18],14%
same,%Inh,[19],3%
same,%Inh,[20]; [21],0%
Nc1nc(-c2ccc3c(N)n[nH]c3c2)cc(N2CCCC2)n1 [GSK2227430],%Inh,[1],30%
same,%Inh,[2],3%
same,%Inh,[3],20%
same,%Inh,[4],0%
same,%Inh,[5],25%
same,%Inh,[6],0%
same,%Inh,[7],0%
same,%Inh,[8],0%
same,%Inh,[9],21%
same,%Inh,[10],0%
same,%Inh,[11],0%
same,%Inh,[12],10%
same,%Inh,[13],0%
same,%Inh,[14],0%
same,%Inh,[15],14%
same,%Inh,[16]; [21],0%
same,%Inh,[17],1%
same,%Inh,[18],0%
same,%Inh,[19],0%
same,%Inh,[20]; [21],0%
NCC(NC(=O)c1cc(-c2cn[nH]c2)c(-c2ccnc3[nH]ccc23)s1)c1ccccc1.O=C(O)C(F)(F)F.O=C(O)C(F)(F)F (stereo not drawn) [GSK1325775],%Inh,[1],94.6%
same,%Inh,[2],49%
same,%Inh,[3],50%
same,%Inh,[4],33%
same,%Inh,[5],41%
same,%Inh,[6],0%
same,%Inh,[7],12%
same,%Inh,[8],35%
same,%Inh,[9],30%
same,%Inh,[10],0%
same,%Inh,[11],76%
same,%Inh,[12],67%
same,%Inh,[13],23%
same,%Inh,[14],0%
same,%Inh,[15],11%
same,%Inh,[16]; [21],32%
same,%Inh,[17],34%
same,%Inh,[18],0%
same,%Inh,[19],0%
same,%Inh,[20]; [21],48%
CCn1cnc2c(N)ncnc21 [GW345098],%Inh,[1],3%
same,%Inh,[2],0%
same,%Inh,[3],10%
same,%Inh,[4],0%
same,%Inh,[5],9%
same,%Inh,[6],6%
same,%Inh,[7],8%
same,%Inh,[8],0%
same,%Inh,[9],0%
same,%Inh,[10],1%
same,%Inh,[11],8%
same,%Inh,[12],2%
same,%Inh,[13],31%
same,%Inh,[14],1%
same,%Inh,[15],6%
same,%Inh,[16]; [21],0%
same,%Inh,[17],0%
same,%Inh,[18],0%
same,%Inh,[19],1%
same,%Inh,[20]; [21],0%
COc1ccc(S(=O)(=O)NC2CCN(c3cc(C)nc(Nc4cccc(C#N)c4)n3)CC2)cc1.O=C(O)C(F)(F)F [GSK1653539],%Inh,[1],0%
same,%Inh,[2],1%
same,%Inh,[3],17%
same,%Inh,[4],0%
same,%Inh,[5],0%
same,%Inh,[6],0%
same,%Inh,[7],0%
same,%Inh,[8],6%
same,%Inh,[9],11%
same,%Inh,[10],0%
same,%Inh,[11],2%
same,%Inh,[12],16%
same,%Inh,[13],0%
same,%Inh,[14],0%
same,%Inh,[15],37%
same,%Inh,[16]; [21],0%
same,%Inh,[17],0%
same,%Inh,[18],0%
same,%Inh,[19],0%
same,%Inh,[20]; [21],0%
Cl.Nc1ncnc2occ(-c3ccc(NC(=O)Nc4cc(C(F)(F)F)ccc4F)cc3)c12 [SB-707548],%Inh,[1],17%
same,%Inh,[2],36%
same,%Inh,[3],23%
same,%Inh,[4],0%
same,%Inh,[5],22%
same,%Inh,[6],0%
same,%Inh,[7],0%
same,%Inh,[8],0%
same,%Inh,[9],25%
same,%Inh,[10],32%
same,%Inh,[11],9%
same,%Inh,[12],25%
same,%Inh,[13],5%
same,%Inh,[14],25%
same,%Inh,[15],49%
same,%Inh,[16]; [21],97.4%
same,%Inh,[17],100%
same,%Inh,[18],80%
same,%Inh,[19],89%
same,%Inh,[20]; [21],3%
Fc1ccc(-c2nn3c(OCC(F)(F)F)cccc3c2-c2ccncc2)cc1 [GW514784],%Inh,[1],99%
same,%Inh,[2],0%
same,%Inh,[3],7%
same,%Inh,[4],0%
same,%Inh,[5],0%
same,%Inh,[6],0%
same,%Inh,[7],0%
same,%Inh,[8],0%
same,%Inh,[9],22%
same,%Inh,[10],0%
same,%Inh,[11],8%
same,%Inh,[12],9%
same,%Inh,[13],7%
same,%Inh,[14],0%
same,%Inh,[15],11%
same,%Inh,[16]; [21],0%
same,%Inh,[17],3%
same,%Inh,[18],0%
same,%Inh,[19],0%
same,%Inh,[20]; [21],46%
O=C(NCCNc1ccnc(Nc2ccc(F)cc2)n1)c1cc2ccccc2s1 [GSK1379874],%Inh,[1],49%
same,%Inh,[2],0%
same,%Inh,[3],1%
same,%Inh,[4],0%
same,%Inh,[5],1%
same,%Inh,[6],0%
same,%Inh,[7],0%
same,%Inh,[8],7%
same,%Inh,[9],18%
same,%Inh,[10],0%
same,%Inh,[11],5%
same,%Inh,[12],0%
same,%Inh,[13],1%
same,%Inh,[14],0%
same,%Inh,[15],8%
same,%Inh,[16]; [21],0%
same,%Inh,[17],0%
same,%Inh,[18],0%
same,%Inh,[19],0%
same,%Inh,[20]; [21],0%
COCCNC(=O)c1ccc(-c2cc(C(=O)NC3CC3)cc(F)c2C)cc1 [GW868318],%Inh,[1],51%
same,%Inh,[2],5%
same,%Inh,[3],10%
same,%Inh,[4],0%
same,%Inh,[5],14%
same,%Inh,[6],7%
same,%Inh,[7],10%
same,%Inh,[8],8%
same,%Inh,[9],13%
same,%Inh,[10],7%
same,%Inh,[11],3%
same,%Inh,[12],16%
same,%Inh,[13],16%
same,%Inh,[14],3%
same,%Inh,[15],15%
same,%Inh,[16]; [21],33%
same,%Inh,[17],6%
same,%Inh,[18],12%
same,%Inh,[19],11%
same,%Inh,[20]; [21],24%
COc1ccc(CNC(=O)NC2CCN(c3ccnc(Nc4ccc(OC)cc4)n3)C2)cc1 (stereo not drawn) [GSK1379727],%Inh,[1],56%
same,%Inh,[2],47%
same,%Inh,[3],21%
same,%Inh,[4],0%
same,%Inh,[5],18%
same,%Inh,[6],0%
same,%Inh,[7],0%
same,%Inh,[8],0%
same,%Inh,[9],8%
same,%Inh,[10],0%
same,%Inh,[11],0%
same,%Inh,[12],4%
same,%Inh,[13],16%
same,%Inh,[14],0%
same,%Inh,[15],8%
same,%Inh,[16]; [21],0%
same,%Inh,[17],1%
same,%Inh,[18],0%
same,%Inh,[19],13%
same,%Inh,[20]; [21],18%
N#Cc1c(N2CCOCC2)sc(-c2ccn[nH]2)c1-c1ccc(Cl)cc1,%Inh,[1],13%
same,%Inh,[2],12%
same,%Inh,[3],19%
same,%Inh,[4],72%
same,%Inh,[5],24%
same,%Inh,[6],0%
same,%Inh,[7],0%
same,%Inh,[8],47%
same,%Inh,[9],0%
same,%Inh,[10],4%
same,%Inh,[11],0%
same,%Inh,[12],0%
same,%Inh,[13],0%
same,%Inh,[14],0%
same,%Inh,[15],11%
same,%Inh,[16]; [21],0%
same,%Inh,[17],7%
same,%Inh,[18],0%
same,%Inh,[19],5%
same,%Inh,[20]; [21],31%
COc1cc2c(cc1OC[C@@H](O)CO)ncc1c3ccc(C#N)cc3[nH]c21,%Inh,[1],94.3%
same,%Inh,[2],27%
same,%Inh,[3],0%
same,%Inh,[4],0%
same,%Inh,[5],0%
same,%Inh,[6],89%
same,%Inh,[7],61%
same,%Inh,[8],84%
same,%Inh,[9],61%
same,%Inh,[10],0%
same,%Inh,[11],60%
same,%Inh,[12],22%
same,%Inh,[13],0%
same,%Inh,[14],0%
same,%Inh,[15],0%
same,%Inh,[16]; [21],0%
same,%Inh,[17],20%
same,%Inh,[18],0%
same,%Inh,[19],19%
same,%Inh,[20]; [21],0%
O=c1cc(N2CCOCC2)nc2n(Cc3cccc4ccccc34)ccn12 [GSK2333389],%Inh,[1],32%
same,%Inh,[2],4%
same,%Inh,[3],15%
same,%Inh,[4],0%
same,%Inh,[5],0%
same,%Inh,[6],0%
same,%Inh,[7],0%
same,%Inh,[8],0%
same,%Inh,[9],0%
same,%Inh,[10],0%
same,%Inh,[11],0%
same,%Inh,[12],0%
same,%Inh,[13],0%
same,%Inh,[14],0%
same,%Inh,[15],0%
same,%Inh,[16]; [21],0%
same,%Inh,[17],0%
same,%Inh,[18],12%
same,%Inh,[19],0%
same,%Inh,[20]; [21],0%
